Sampled rows, rich in hits. Any-hit rate of the full collection: about 1.1%.
SRC3 inh: SRC3 coactivator transcriptional activity inhibitors, primary screen, cell-based, luminescence; HEK293 GAL4-SRC3 luciferase reporter; inhibition, % at 3.6 µM; 360,000 compounds, 0.17% hits;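 active = inhibition above a per-campaign cutoff, the mean of all compounds plus 3 SD, cut at about 60% in these data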;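 note: higher means less SRC3-driven luciferase light from the GAL4 reporter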
NCOA2 inhibitor: inhibition of GAL4-SRC2 driven luciferase reporter, primary screen, SRC2 inhibitor project, cell-based, luminescence; Nuclear receptor coactivator 2 (Homo sapiens), Q15596; HEK293 GAL4-SRC2 luciferase reporter; inhibition, % at 9 µM; 370,000 compounds, 0.17% hits; AID 651957, 2012;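 active = inhibition above the mean inhibition of all tested compounds plus 3 SD, set per campaign, cut at about 52% in these data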
Target sequence (Q15596 whole entry, looked up, the tested form may be a part): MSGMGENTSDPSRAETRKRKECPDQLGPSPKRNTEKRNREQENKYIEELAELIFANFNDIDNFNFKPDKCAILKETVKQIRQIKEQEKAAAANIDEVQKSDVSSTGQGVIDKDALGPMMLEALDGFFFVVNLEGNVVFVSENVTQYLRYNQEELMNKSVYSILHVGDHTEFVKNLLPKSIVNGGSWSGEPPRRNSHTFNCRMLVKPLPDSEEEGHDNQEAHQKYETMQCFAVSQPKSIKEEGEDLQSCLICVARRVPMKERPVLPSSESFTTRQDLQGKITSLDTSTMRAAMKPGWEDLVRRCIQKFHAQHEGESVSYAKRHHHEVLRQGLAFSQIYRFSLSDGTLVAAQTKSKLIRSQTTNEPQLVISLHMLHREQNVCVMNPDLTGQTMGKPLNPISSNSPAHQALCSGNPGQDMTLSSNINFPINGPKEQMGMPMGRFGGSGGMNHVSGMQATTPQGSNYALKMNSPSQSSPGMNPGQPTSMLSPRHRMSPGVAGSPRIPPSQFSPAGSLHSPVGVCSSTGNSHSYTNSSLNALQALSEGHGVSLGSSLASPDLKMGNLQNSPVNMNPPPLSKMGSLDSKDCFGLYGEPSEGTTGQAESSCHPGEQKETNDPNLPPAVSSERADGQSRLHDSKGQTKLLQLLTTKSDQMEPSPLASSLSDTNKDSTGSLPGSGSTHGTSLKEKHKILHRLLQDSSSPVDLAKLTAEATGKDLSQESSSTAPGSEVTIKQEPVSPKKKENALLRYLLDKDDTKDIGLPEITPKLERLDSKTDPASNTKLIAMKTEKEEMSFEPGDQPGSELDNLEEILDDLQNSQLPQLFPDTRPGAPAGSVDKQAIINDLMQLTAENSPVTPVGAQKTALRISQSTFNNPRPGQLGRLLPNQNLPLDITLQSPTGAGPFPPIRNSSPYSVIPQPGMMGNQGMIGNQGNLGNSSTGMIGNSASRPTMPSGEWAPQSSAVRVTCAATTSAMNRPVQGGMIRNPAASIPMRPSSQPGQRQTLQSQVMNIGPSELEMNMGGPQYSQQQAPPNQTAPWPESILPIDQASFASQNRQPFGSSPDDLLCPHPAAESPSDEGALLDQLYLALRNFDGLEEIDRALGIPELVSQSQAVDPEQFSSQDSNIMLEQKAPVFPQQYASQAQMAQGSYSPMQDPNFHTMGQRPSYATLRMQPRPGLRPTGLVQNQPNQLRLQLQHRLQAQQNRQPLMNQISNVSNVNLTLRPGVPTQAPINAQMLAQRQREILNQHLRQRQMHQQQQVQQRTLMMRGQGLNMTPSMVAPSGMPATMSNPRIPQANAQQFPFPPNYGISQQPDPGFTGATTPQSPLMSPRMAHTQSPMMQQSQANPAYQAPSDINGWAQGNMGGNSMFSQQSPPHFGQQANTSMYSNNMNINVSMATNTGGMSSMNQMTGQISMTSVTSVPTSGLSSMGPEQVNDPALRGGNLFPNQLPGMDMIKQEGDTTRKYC
NCOA1 inh: SRC1 coactivator transcriptional activity inhibitors, primary screen, cell-based, luminescence. AID 588354, 2011. Nuclear receptor coactivator 1 (Homo sapiens), Q15788. HEK293 GAL4-SRC1 luciferase reporter. 360,000 compounds, 0.12% hits. inhibition, % at 3.6 µM;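 active = inhibition above the campaign mean plus 3 SD, with each screening campaign given its own cutoff, cut at about 60% in these data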
Shn3 3UTR inh: reduction of Shn3 3'UTR firefly luciferase signal, primary screen, Schnurri-3 inhibitor project, cell-based, Clone20 osteoblasts, set 2. 360,000 compounds, 0.52% hits. Clone20 osteoblast Shn3 3'UTR firefly luciferase, 24 h. inhibition, % at 12.5 µM;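 active = mean inhibition of at least 75% with every replicate also reaching 75%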
NR5A2 inv ag: LRH-1 (NR5A2) inverse agonists, primary screen, cell-based, luminescence, HEK293T, StAR-luciferase reporter; Nuclear receptor subfamily 5 group A member 2 (Homo sapiens), O00482; LRH-1 transfected, 24 h; inhibition, % at 3.6 µM; 360,000 compounds, 0.13% hits; AID 602396, 2012;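 active = inhibition above the mean inhibition of all tested compounds plus 3 SD, cut at about 73% in these data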
Gli-Sufu antag: Gli-Sufu pathway antagonists, primary screen, luciferase luminescence, Sufu-KO-LIGHT cells, uHTS; 340,000 compounds, 0.74% hits; Sufu-KO-LIGHT fibroblasts, Gli luciferase reporter luminescence; inhibition, % at 5 µM;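 active = inhibition above about 55%, limit read from the data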
Gli-Sufu confirm: Gli-SUFU pathway antagonists, confirmation, single concentration, luciferase luminescence, Sufu-KO-LIGHT cells. 2,500 compounds, 40% hits. shares compounds with Gli-Sufu antag. AID 602428, 2012. Gli luciferase reporter. inhibition, % at 5 µM;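 active = mean inhibition at 5 µM reaching about 45%, limit read from the data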
SufuKO cytotox: cytotoxicity in Sufu-KO-LIGHT cells, confirmation, cytotoxicity control for Gli-SUFU antagonist project, cell-based, ATP luminescence, single concentration; 2,500 compounds, 32% hits; shares compounds with Gli-Sufu antag; cytotoxicity, % at 5 µM; AID 651994, 2013;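 active = mean cytotoxicity at 5 µM above about 25%, limit read from the data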;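 note: cells exposed to compound overnight for roughly 16 to 18 hours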
Wnt3a cs: Wnt3a reporter signal inhibition, confirmation, counter-screen for Gli-SUFU antagonist project, Wnt-LIGHT cells, luminescence, single concentration | inhibition, % at 6.25 µM | shares compounds with Gli-Sufu antag | Wnt3a-driven luciferase reporter | AID 651995, 2013 | 2,500 compounds, 20% hits;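 active = mean inhibition above about 25%, limit read from the data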
A number is an active result; 0 = inactive; - = no result given.

SMILES | SRC3 inh | NCOA2 inhibitor | NCOA1 inh | Shn3 3UTR inh | NR5A2 inv ag | Gli-Sufu antag | Gli-Sufu confirm | SufuKO cytotox | Wnt3a cs
Cc1ccc(OC(=O)N(C)C[C@@H]2OCc3ccccc3-c3c(n(C)c4ccccc34)C(=O)N([C@H](C)CO)C[C@H]2C)cc1 | - | 0 | - | - | - | - | - | - | -
CC(=O)c1cn(CCCOc2ccccc2)c2ccccc12 | 0 | 0 | 0 | 0 | 0 | 0 | 0 | 0 | 0
C=C(C)[C@@]12OC3(c4ccccc4)O[C@@H]1C1[C@@H]4O[C@]4(CO)[C@@H](O)[C@]4(O)C(=O)C(C)=C[C@H]4[C@@]1(O3)[C@H](C)[C@H]2OC(=O)/C=C/C=C/c1ccccc1 (some centres not stated) | 0 | - | 0 | 0 | 0 | 0 | - | - | -
CC(C)(C)c1cc(O)ccc1O | - | 0 | - | - | - | - | - | - | -
N#CCCn1cc(C(=O)Nc2ccc(F)cc2)c(-c2ccccc2)n1 | 0 | 0 | 0 | 0 | 0 | 0 | 0 | 0 | 0
COc1ccccc1CN1CCN(C(=O)COc2cccc(C)c2)CC1 | 0 | 0 | 0 | 0 | 0 | 94 | 0 | 27 | 0
Cn1cccc1/C=C1/C(=O)NC(=O)N(Cc2ccccc2)C1=O | 0 | 0 | 0 | 0 | 0 | 0 | 45 | 38 | 26
CC12CN3CCN(CC(C3)/C1=N/NC(N)=O)C2 | 0 | 0 | 0 | 0 | 0 | 0 | - | - | -
CC(C)CC(NC(=O)CCCNC(=O)CCC(=O)OC1O[C@H]2OC3(C)CC[C@H]4[C@H](C)CCC(C1C)C24OO3)C(=O)O (some centres not stated) | 73 | 0 | 0 | 0 | 84 | 85 | 78 | 0 | 0
C[C@H](CO)N1C[C@H](C)[C@H](CN(C)C(=O)Oc2ccccc2)OCc2cnnn2CCCC1=O | 0 | 0 | 0 | 0 | 0 | - | - | - | -
c1ccc2nc(N3CCNCC3)ccc2c1 | 0 | 0 | 0 | 0 | 0 | 0 | - | - | -
COc1cc2c3c(c1OC)Oc1ccc(cc1)C[C@H]1c4c(cc(OC)c(OC)c4Oc4ccc(cc4)C[C@@H]3N(C)CC2)CCN1C | 0 | 0 | 0 | 0 | 0 | 65 | 0 | 0 | 0
CC(C)C(NC(=O)C(C(C)C)N(C)C)C(=O)N(C)C(C(=O)N1CCCC1C(=O)N1CCCC1C(=O)NCc1ccccc1)C(C)C (configuration not stated) | 0 | 0 | 0 | 0 | 0 | 0 | 57 | 52 | 0
COc1ccc(C[C@H]2NC[C@H](O)[C@H]2OC(C)=O)cc1 | 93 | 71 | 95 | 94 | 102 | 87 | 92 | 75 | 104
COc1cc2c3cc1Oc1c(OC)c(OC)cc4c1[C@H](Cc1ccc(cc1)Oc1cc(ccc1O)C[C@H]3N(C)CC2)N(C)CC4 | 0 | 0 | 0 | 0 | 0 | 0 | - | - | -
O=c1[nH]c2ccccc2n1C1CCN(C(CCc2ccccc2)c2nnnn2C2CCCC2)CC1 (configuration not stated) | 0 | 0 | 0 | 0 | 0 | - | - | - | -
COc1ccc(O)c2c(=O)c3c(OC)cc4c(c3oc12)C1C=COC1O4 (configuration not stated) | 0 | 0 | 0 | 0 | 0 | 60 | 69 | 37 | 0
CCOP(=O)(Cc1cc(C(C)=O)c(C)o1)OCC | 0 | 0 | 0 | 0 | 0 | 68 | 0 | 0 | 0
CCOc1cccc(=NC2CCCCC2)c2c(C)n(C)c(C)c12 | 0 | 0 | 0 | 0 | 0 | 86 | 89 | 44 | 0
Cc1ccc(-c2cc(-c3ccc(C)cc3)[n+](C)o2)cc1 | 0 | 0 | 0 | 0 | 0 | 83 | 86 | 30 | 36
CC1C(OC(=O)CCC(=O)NC(C)(C)CO)O[C@H]2OC3(C)CC[C@H]4[C@H](C)CCC1C24OO3 (some centres not stated) | 0 | 0 | 0 | 0 | 90 | 85 | 86 | 0 | 0
C=CC12CN(C)C3C4COC(CC41)C1(C(=O)Nc4ccccc41)C32 (configuration not stated) | 0 | 0 | 0 | 0 | 0 | - | - | - | -
CCC(C)c1cnc(CC(C)C)c(=O)n1O (configuration not stated) | 0 | 0 | 0 | 0 | 0 | - | - | - | -
O=C(O)C(Br)Br | - | 0 | - | - | - | - | - | - | -
COc1ccc2nc(-c3ccc(CN4CCC(n5c(=O)[nH]c6cc(Cl)ccc65)CC4)cc3)c(-c3ccccc3)nc2c1 | - | 0 | - | - | - | - | - | - | -
SMILES | SRC3 inh | NCOA2 inhibitor | NCOA1 inh | Shn3 3UTR inh | NR5A2 inv ag | Gli-Sufu antag | Gli-Sufu confirm | SufuKO cytotox | Wnt3a cs
O=C(NC1CN2CCC1CC2)c1cc(-c2ccc(Cl)cc2)nc2ccccc12 (configuration not stated) | - | 0 | - | - | - | - | - | - | -
Cc1cc(N2CCNC[C@H]2C)ccc1N1CCN[C@H](C)C1 | - | 0 | - | - | - | - | - | - | -
CNC(=O)C[C@H]1CC[C@@H]2NC[C@H](O)COC[C@H]2O1 | - | 0 | - | - | 0 | - | - | - | -
Cc1cc(-c2ccccc2)cc(C)[n+]1Cc1ccccc1 | 0 | 0 | 0 | 0 | 0 | 79 | 84 | 0 | 32
O=C1NC2C(=CC(O)C(O)C2O)c2cc3c(cc21)OCO3 (configuration not stated) | 91 | 75 | 94 | 90 | 97 | 71 | 70 | 0 | 102
CC1CCCC(C2(O)C(=O)Nc3ccccc32)C1=O (configuration not stated) | 0 | 0 | 0 | 0 | 0 | 96 | 0 | 0 | 0
CCC12CN3CCN(CC(C3)/C1=N/NC(N)=O)C2 | 0 | 0 | 0 | 0 | 0 | 61 | 0 | 0 | 0
COC(=O)C1=C(c2cc3ccccc3o2)C[C@@H]2CC[C@H]1N2C(=O)N1CCC(C)CC1 | 0 | 0 | 0 | 0 | 0 | 0 | 0 | 0 | 0
CCOc1ccccc1N=C1SCCCN1C | 0 | 0 | 0 | 0 | 0 | 0 | - | - | -
Cc1cccc(-n2c(/C=C/c3ccc([N+](=O)[O-])o3)nc3ccccc3c2=O)c1 | 0 | 0 | 0 | 0 | 0 | 72 | 63 | 31 | 0
O=C(C(=O)N1CCOCC1)c1cn(CCCOc2ccccc2)c2ccccc12 | 0 | 0 | 0 | 0 | 0 | 0 | - | - | -
O=C1CC23c4ccccc4N4C(=O)CC5OCC=C6CN1C2CC6C5C43 (configuration not stated) | 0 | 0 | 0 | 0 | 0 | 0 | - | - | -
O=C1NC2C(=CC(O)C(O)C2O)c2cc3c(c(O)c21)OCO3 (configuration not stated) | 94 | 68 | 96 | 96 | 97 | 84 | 92 | 78 | 104
CCOP(=O)(OCC)C1(O)C(=O)Nc2ccccc21 (configuration not stated) | 0 | 0 | 0 | 0 | 0 | 0 | - | - | -

Source: PubChem
